Source: PubChem BioAssay
BAZ2B inh: qHTS Assay for Inhibitors of BAZ2B. Potency, µM (titrated, usually from 114 µM), for inactives: at the top dose activity change, negative = inhibition, usual class: inhibitors. Bromodomain adjacent to zinc finger domain protein 2B (Homo sapiens), Q9UIF8. 360,000 compounds, 4.4% hits. AlphaScreen BAZ2B-H3K14Ac peptide displacement; also: potency is read from the fitted curve at half-maximal effect; % is scaled to controls: 0 for no effect and ±100 for the full control effect; nearly all actives have a fitted effect of over 60% in size
Target sequence (Q9UIF8 whole entry, looked up, the tested form may be a part): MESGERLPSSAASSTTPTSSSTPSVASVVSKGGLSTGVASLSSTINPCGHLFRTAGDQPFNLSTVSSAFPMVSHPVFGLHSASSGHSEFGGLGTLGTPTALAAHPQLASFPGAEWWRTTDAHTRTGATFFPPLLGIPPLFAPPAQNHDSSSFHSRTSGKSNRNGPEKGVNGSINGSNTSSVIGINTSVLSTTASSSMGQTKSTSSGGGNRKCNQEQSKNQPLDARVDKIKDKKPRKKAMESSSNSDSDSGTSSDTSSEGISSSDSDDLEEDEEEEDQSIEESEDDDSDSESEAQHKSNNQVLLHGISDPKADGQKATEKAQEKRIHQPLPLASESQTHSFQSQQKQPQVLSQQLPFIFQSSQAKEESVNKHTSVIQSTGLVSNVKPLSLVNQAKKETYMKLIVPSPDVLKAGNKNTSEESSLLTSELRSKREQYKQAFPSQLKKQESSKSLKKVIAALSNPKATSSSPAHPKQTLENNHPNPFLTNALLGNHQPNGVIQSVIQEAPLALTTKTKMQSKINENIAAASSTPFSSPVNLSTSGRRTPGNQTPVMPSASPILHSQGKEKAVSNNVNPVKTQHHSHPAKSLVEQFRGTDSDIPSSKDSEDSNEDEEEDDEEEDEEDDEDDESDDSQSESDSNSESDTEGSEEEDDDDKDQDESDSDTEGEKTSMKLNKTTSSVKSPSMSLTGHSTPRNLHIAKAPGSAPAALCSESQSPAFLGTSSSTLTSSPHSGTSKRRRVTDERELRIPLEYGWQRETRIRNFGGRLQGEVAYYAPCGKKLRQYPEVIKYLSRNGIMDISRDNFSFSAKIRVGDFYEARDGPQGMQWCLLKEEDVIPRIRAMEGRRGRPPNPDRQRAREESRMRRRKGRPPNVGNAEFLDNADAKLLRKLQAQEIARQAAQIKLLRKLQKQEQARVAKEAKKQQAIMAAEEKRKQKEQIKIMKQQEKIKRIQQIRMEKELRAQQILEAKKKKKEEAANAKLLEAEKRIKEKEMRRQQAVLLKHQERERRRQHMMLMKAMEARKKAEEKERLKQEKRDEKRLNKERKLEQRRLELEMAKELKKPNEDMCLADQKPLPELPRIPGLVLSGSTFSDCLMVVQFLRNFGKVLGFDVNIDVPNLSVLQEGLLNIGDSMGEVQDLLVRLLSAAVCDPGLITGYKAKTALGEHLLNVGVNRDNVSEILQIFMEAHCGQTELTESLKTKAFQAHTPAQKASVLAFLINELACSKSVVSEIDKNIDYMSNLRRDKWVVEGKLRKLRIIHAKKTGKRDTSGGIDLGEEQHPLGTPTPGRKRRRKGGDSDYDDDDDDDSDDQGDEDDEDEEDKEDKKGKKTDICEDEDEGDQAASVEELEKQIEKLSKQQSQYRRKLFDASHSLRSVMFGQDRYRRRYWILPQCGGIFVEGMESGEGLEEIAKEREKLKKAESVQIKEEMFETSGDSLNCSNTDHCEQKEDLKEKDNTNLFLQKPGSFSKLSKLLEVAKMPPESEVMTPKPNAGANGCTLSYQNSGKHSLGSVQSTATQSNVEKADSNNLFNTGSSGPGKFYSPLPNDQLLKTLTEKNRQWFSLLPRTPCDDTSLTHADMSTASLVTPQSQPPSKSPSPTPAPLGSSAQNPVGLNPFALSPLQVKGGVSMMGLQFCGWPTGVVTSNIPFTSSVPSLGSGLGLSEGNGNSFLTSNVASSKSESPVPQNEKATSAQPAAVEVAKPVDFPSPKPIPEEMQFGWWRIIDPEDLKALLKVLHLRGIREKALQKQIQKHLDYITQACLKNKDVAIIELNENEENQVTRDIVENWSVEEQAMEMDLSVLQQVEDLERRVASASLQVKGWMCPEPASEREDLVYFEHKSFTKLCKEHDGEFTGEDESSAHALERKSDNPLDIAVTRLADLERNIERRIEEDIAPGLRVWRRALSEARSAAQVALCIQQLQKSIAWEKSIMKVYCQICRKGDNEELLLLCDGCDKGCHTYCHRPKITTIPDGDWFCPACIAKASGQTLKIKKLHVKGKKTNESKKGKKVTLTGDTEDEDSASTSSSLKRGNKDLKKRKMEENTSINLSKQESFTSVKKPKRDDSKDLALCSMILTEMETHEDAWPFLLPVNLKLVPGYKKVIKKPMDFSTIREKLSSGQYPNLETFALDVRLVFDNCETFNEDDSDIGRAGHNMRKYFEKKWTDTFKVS
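AlphaScreen luminescence quantifies BAZ2B engagement of H3K14Ac peptide; the protein and biotinylated peptide are both at 50 nM final, buffer PBS pH 7.4 with 0.01% Tween-20, all steps at room temperature.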
PI5P4Ka inh: qHTS for Inhibitors of phosphatidylinositol 5-phosphate 4-kinase (PI5P4K) | PI5P4Kalpha enzyme, ADP-Glo luminescence, 60 min; active compounds read low | 330,000 compounds, 1.2% hits | max response, % | Phosphatidylinositol 5-phosphate 4-kinase type-2 alpha (Homo sapiens), P48426 | AID 652105, 2013; active = max response of -50% or lower; inconclusive = between -30% and -50%; inactive = -30% or higher; also: value at the top dose of about 77 µM; % is scaled to controls: 0 for no effect and ±100 for the full control effect
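Human PI5P4Kalpha with substrate in 0.038 M HEPES pH 7.4, 0.28 mM EGTA, 0.1% CHAPS, 5% DMSO; reaction started with 5 microM ATP (final), 60 min at room temperature. ADP formed read by ADP-Glo luminescence.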
JMJD2A Tudor: qHTS Assay for Inhibitors of JMJD2A-Tudor Domain. Lysine-specific demethylase 4A (Homo sapiens), O75164. AlphaScreen JMJD2A-Tudor / H3K4me3 peptide binding. Potency, µM (highest dose often 114 µM), for the others: top-dose activity change, negative = inhibition, actives largely listed as inhibitors. 390,000 compounds, 4.4% hits. AID 504339, 2011; also: potency is read from the fitted curve at half-maximal effect; % is scaled to controls: 0 for no effect and ±100 for the full control effect; nearly all actives have a fitted effect of over 50% in size
HP1b chromo inh: HTS for Inhibitors of HP1-beta Chromodomain Interactions with Methylated Histone Tails; Chromobox protein homolog 1 (Homo sapiens), P83916; 390,000 compounds, 0.56% hits; AID 540317, 2011; AlphaScreen HP1-beta / biotin-H3K9me3 peptide binding; Potency, µM (highest dose often 114 µM), inactives show top-dose activity change, negative = inhibition, actives largely listed as inhibitors; also: potency is read from the fitted curve at half-maximal effect; nearly all actives have a fitted effect of over 70% in size
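HP1-beta protein (50 nM final) preincubated 30 min at room temperature with biotinylated H3(1-18)K9me3 peptide (50 nM) in PBS pH 7.4, 0.01% Tween-20, then compound added for 30 min. AlphaScreen streptavidin donor/nickel chelate acceptor beads (10 ug/mL final), 30 min dark, luminescence read.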
PLK1 PBD inh: qHTS for Inhibitors of PLK1-PDB (polo-like kinase 1 - polo-box domain): Primary Screen | 360,000 compounds, 2.8% hits | Potency, µM, without a hit: max response, negative = inhibition, hits mostly inhibitors | Serine/threonine-protein kinase PLK1 (Homo sapiens), P53350 | Plk1 PBD binding of FITC phosphopeptide, fluorescence polarization; also: potency is read from the fitted curve at half-maximal effect; series mostly up to about 57 µM; % is scaled to controls: 0 for no effect and ±100 for the full control effect; nearly all actives have a fitted effect of over 65% in size
KAT2A inh: qHTS Assay for Inhibitors of GCN5L2; Potency, µM (doses to about 58.9 µM), without a hit: at the highest dose activity change, negative = inhibition, actives largely listed as inhibitors; Histone acetyltransferase KAT2A (Homo sapiens), Q92830; 390,000 compounds, 0.21% hits; AID 504327, 2011; GCN5L2 HAT assay, ThioGlo1 CoA-SH fluorescence; also: potency is read from the fitted curve at half-maximal effect; % is scaled to controls: 0 for no effect and ±100 for the full control effect
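Free CoA generated was detected with ThioGlo1 (50uM) fluorescence at Ex340nm/Em540nm, read immediately and after 20 min at room temperature. Enzyme, 20 nM in HEPES pH 7.5 buffer, saw compounds 15 min before adding 75uM H3(1-25) peptide and 70uM acetyl-CoA.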
Active calls of the source: *; ? = inconclusive; nt = no result given; ! = repeats disagree; [ ] = dose if it differs, or a comment. Only some compounds are listed: those with a hit (about 7% of all), similar ones and a draw of the others. Unless noted, calls follow the shape of the dose curve; as a rule, active = well fitted curve in the direction sought with a large enough effect; inconclusive = small, poorly fitted or top-dose-only effect, or another doubt; inactive = no such curve, though single readings can be large; an effect the other way counts as inactive or inconclusive.

SMILES	BAZ2B inh	PI5P4Ka inh	JMJD2A Tudor	HP1b chromo inh	PLK1 PBD inh	KAT2A inh
Cc1ccc(CNC(=O)CC(C)S(=O)(=O)c2ccc3c(c2)NC(=O)CO3)cc1 (stereo not drawn)	-2.1%	-2.9	-1.5%	39.8%	-7.9%	-19.1%
COCCOc1cc(NC(=O)c2sccc2Oc2ccc([N+](=O)[O-])cc2F)c(Cl)cc1Cl	-31.8%	-1.6	-32.4%	-0.2%	-3.7%	-8.4%
CCN(CC)CCN(C(=O)c1ccc2c(c1)OCCO2)c1nc2ccc(C)cc2s1	35.5µM*	-1.0	?	18.1%	-1.3%	-4.2%
Clc1ccc(C2=Nn3c(Cn4nnc5ccccc54)nnc3SC2)cc1	?	-19.5	79.4µM*	?	8.44µM*	-26.3%
CCCC(=O)N1CCN(c2ccc(NC(=O)c3cccs3)cc2)CC1	?	-8.6	?	?	23.8µM*	-6.1%
CCCCC(=O)Nc1cccc(-c2nc3ccccc3s2)c1	2.4%	nt	-4.6%	18.5%	nt	-4.8%
Cc1ccccc1OCCCCCCN1CCNCC1	nt	-4.8	-27.3%	-4.0%	-5.9%	nt
CCc1ccc(NC(=O)CCc2nc3sc4c(c3c(=O)[nH]2)CCCC4)cc1	-36.8%	?	-30.3%	30.3%	-5.4%	-8.3%
CCOc1ccc(NC(=O)CC2C(=O)N(c3cccc(OC)c3)C(=O)N2CCOC)cc1 (stereo not drawn)	-6.9%	6.8	-23.6%	2.8%	29.9µM*	20.6%
CC[C@H]1OC(=O)[C@H](C)[C@@H](O[C@H]2C[C@@](C)(OC)[C@@H](O)[C@H](C)O2)[C@H](C)[C@@H](O[C@@H]2O[C@H](C)C[C@H](N(C)C)[C@H]2O)[C@](C)(O)C[C@@H](C)C(=O)[C@H](C)[C@@H](O)[C@]1(C)O	-32.8%	14.9	-29.0%	29.1%	21.2µM*	-24.3%
CCOC(=O)c1sc(N)c(C#N)c1CSc1nnc(C2CC2)n1N	7.0%	nt	-9.8%	20.0%	-8.3%	-7.7%
CSCc1c(C(=O)OCC(=O)c2ccc[nH]2)oc2ccccc12	-10.9%	-76.0*	-25.5%	6.6%	-9.2%	-13.9%
CCOCc1[nH]c(=S)[nH]c(=O)c1Cc1ccc(OCC)cc1	-0.5%	4.3	-6.8%[11.4 µM]	3.1%	26.7µM*	-0.7%
CN(C)CCCNC(=O)c1ccccn1	-4.6%	nt	-16.3%	7.3%	-7.6%	-4.0%
O=S(=O)(c1ccc(F)cc1)N1CCN(c2ccc(F)cc2)CC1	0.2%	6.2	-15.7%	37.3%	-11.8%	-4.6%
COc1ccc(/C(C)=N/NC(=S)NCCc2ccccc2)cc1	25.1µM*	10.9	?	-13.1%	-11.9%	-17.0%
C/C(=N/NC(=O)c1cc2ccccc2cc1O)c1ccco1	-22.7%	-64.5*	-19.9%	30.7%	2.4%	?
N#Cc1c(NCCCO)nc(NCc2ccccc2)c2c1CCN(Cc1ccccc1)C2	31.6µM*	-9.4	56.2µM*	?	-10.2%	-9.1%
CCCCN(C)CC(O)Cn1cc(/C=C/C(=O)c2ccc(OCC)cc2)c2ccccc21 (stereo not drawn)	?	nt	50.1µM*	?	nt	-11.0%
Cc1ccc(S(=O)(=O)N(C)C)cc1NC(=O)CSc1nncs1	-2.8%	-4.4	-8.3%	39.7%	0.5%	2.3%
Cn1cccc1/C=N/NC(=O)c1cc2ccccc2cc1O	28.2µM*	-20.6	?	?	-1.0%	-10.6%
C(=N\C(/N=C/c1ccco1)c1ccco1)/c1ccco1	?	?	?	2.6%	-6.6%	-0.8%
Cc1ccccc1Nc1cc(C(=O)NCC2CCCO2)c2ccccc2n1 (stereo not drawn)	-0.3%	-22.2	-21.3%[11.4 µM]	4.7%	10.6µM*	-0.5%
CC(OC(=O)c1cnc(Cl)c(Cl)c1)C(=O)NCc1ccccc1 (stereo not drawn)	-3.7%	0.3	-4.2%	32.0%	0.7%	-3.6%
N#CC(C#N)=C1CCCc2sccc21	nt	13.4	-7.6%	42.0%	-2.9%	nt
SMILES	BAZ2B inh	PI5P4Ka inh	JMJD2A Tudor	HP1b chromo inh	PLK1 PBD inh	KAT2A inh
COc1cccc(CNC(=O)C2CCN(S(=O)(=O)c3c(C)nn(C)c3C)CC2)c1	-4.3%	7.1	-34.5%	22.7%	26.7µM*	-3.3%
CN(C)C(=O)c1ccc(-c2cc(Nc3ccccc3)ncn2)cc1	nt	nt	nt	nt	nt	-9.6%
Cc1cccc(N2CCN(S(=O)(=O)c3ccc4c(c3)NC(=O)CO4)CC2)c1C	?	-11.2	?	-13.7%	26.7µM*	-3.8%
Cc1cc(OCCCCCNCCO)ccc1Cl	1.1%	nt	3.3%	35.6%	0.0%	-4.8%
CCOc1ccc(NC(=O)CC2SC(=O)N(c3ccccc3)C2=O)cc1 (stereo not drawn)	?	-2.9	-28.8%	-4.3%	9.47µM*	?
COc1cc(OC)cc(C(=O)Nc2ncn[nH]2)c1	?	-0.9	-33.8%	33.7%	3.4%	4.9%
Cc1cc(C(=O)N2CCC(C)(C(=O)NS(=O)(=O)C3CC3)C2)n(C(C)(C)C)n1 (stereo not drawn)	nt	0.8	nt	nt	-4.6%	nt
CC1(C)Cc2c(sc(NC(=O)/C=C/C(=O)O)c2C#N)CO1	-9.1%	?	-7.7%	39.8%	-4.2%	-3.6%
CC1=NN(C(=O)c2c(Br)cnn2C)C(O)(C(F)(F)F)C1 (stereo not drawn)	23.1%	-25.9	-22.6%[11.4 µM]	-10.8%	10.6µM*	-4.5%
CCN(CC)C(=S)SCC(=O)c1ccc(F)cc1	55.9%	-1.2	-16.8%[11.4 µM]	52.3%	29.9µM*	-4.0%
N#CC1=C(N)Oc2cc(O)c(Cl)cc2C1c1cccnc1 (stereo not drawn)	-14.3%	-51.8*	-11.3%	1.8%	-28.4%	-0.6%
CCN(C(=O)COC(=O)CCc1ccc(OC)cc1)c1c(N)n(Cc2ccccc2)c(=O)[nH]c1=O	3.8%	0.6	-3.4%	18.2%	2.7%	-1.9%
CC1=C(C(=O)NC2CCCC(C)C2C)C2(CCCCC2)OC1=O (stereo not drawn)	-0.5%	-2.3	?	17.6%	23.8µM*	-1.4%
Cc1ccc(-n2c(C)nn(Cc3ccc([N+](=O)[O-])cc3)c2=O)cc1	?	-6.4	-7.2%	0.9%	-2.7%	-10.7%
Cc1nn(C)c(C)c1CCC(=O)N1CCCC(C(=O)c2cccc(OC(C)C)c2)C1 (stereo not drawn)	-1.7%	-3.1	-25.0%	11.2%	26.7µM*	-2.0%
O=c1c2c3c(sc2ncn1/N=C/c1ccco1)CCCC3	-28.5%	nt	-18.2%	-2.9%	-7.6%	2.9%
